Shh pathway inh: Sonic Hedgehog pathway inhibition | Shh-LIGHT2 Gli-luciferase reporter, 30 h | inhibition, % (test concentration not listed) | 2.1% of 22,000 active | AID 2313;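 active means mean inhibition across valid replicates above about 65%, limit read from the data; inconclusive means mean under the limit, yet half or more replicates past it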;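 further: pathway switched on by Shh-conditioned medium diluted 1 in 25 in low serum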
MITF inh: inhibitors of MITF. TRPM1 promoter luciferase, luminescence, 24 h. inhibition, % (no concentration beside the values). 0.28% of 37,000 active. AID 2240; in the data active means inhibition above about 85%; inconclusive means no clear call, values can overlap the other calls; inactive means below about 68%;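 further: human melanocyte line stably carrying TRPM1 promoter luciferase reporter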
Starred values were filed as active, the others as inactive; ? = inconclusive; / = no result shown; ! = not confirmed by another sample. The entries come from a sample that favours hits as a whole.

SMILES	Shh pathway inh	MITF inh
CC1=CC(=O)c2c(O)cccc2C1=O	97*	97*
C=C1[C@@H](C)[C@H]2[C@H](Cc3ccccc3)NC(=O)[C@]23OC(=O)/C=C\[C@H](O)CCC[C@@H](C)C/C=C/[C@H]3[C@@H]1O	65*	21
COC(=O)[C@@]12C(=O)C(C)C(=O)[C@]1(C)C(C)=C[C@H]1[C@]3(C)CC[C@H](OC(C)=O)C(C)(C)[C@H]3CC[C@@]12C (stereo not given in full)	-10	-15
CNc1ccccc1C(=O)O	2	-9
CCN1C[C@]2(COC)[C@H](O)C[C@H](OC)[C@@]34[C@@H]5C[C@]6(O)[C@H](OC(=O)c7ccccc7)[C@@H]5[C@@](OC(C)=O)(C([C@H](OC)[C@H]23)[C@@H]14)[C@@H](O)[C@@H]6OC	22	10
CO[C@@H]1[C@H](O)[C@@H](O[C@@H]2C[C@H]3CC[C@@H]4C(CC[C@]5(C)[C@@H](C6=CC(=O)OC6)CC[C@]45O)[C@@]3(C)[C@H](O)C2)O[C@H](C)[C@@H]1O[C@@H]1O[C@H](CO)[C@@H](O)[C@H](O)[C@H]1O (stereo not given in full)	-11	30
NC1=C(C(=O)OCc2ccccc2)C2(C(=O)Nc3ccc(Br)cc32)C2=C(O1)C(=O)CCC2 (stereo not given)	-16	10
CC[C@@H]1/C=C\C=C\C[C@H](C)C(O)[C@](C)(O)C(=O)[C@H](C)C(O)[C@H](C)C(=O)[C@H](C)[C@@H](O)[C@H](C)/C=C/C(=O)O[C@H]2[C@@H](C)[C@@H](CC1)O[C@@]1(CC[C@@H](C)[C@@H](C[C@H](C)O)O1)[C@@H]2C (stereo not given in full)	108*	75
CC1(C)C(=O)C=C[C@@]2(C)C1C(=O)C(=O)[C@]1(C)C2CC[C@@]2(C)[C@H](c3ccoc3)C[C@H]3O[C@]321 (stereo not given in full)	-14	108*
COc1cc(C2=NC(O)C(=O)Nc3ccc(Cl)cc32)ccc1O (stereo not given)	-15	3
CO[C@H]1[C@H](O)[C@H](O[C@H]2CC[C@]3(C)C4CC[C@]5(C)C(C6=CC(=O)OC6)CC[C@]5(O)C4CC[C@@H]3C2)O[C@@H](C)[C@@H]1O (stereo not given in full)	-5	21
CC(C)c1cc2c(cc1O)[C@@]1(C)CCCC(C)(C)[C@@H]1CC2	-5	-12
O=C(c1ccco1)c1cn(CCCOc2ccccc2)c2ccccc12	/	0
O=C1NC(=O)C(=C/C=C/c2ccccc2)C(=O)N1	?	87*
NCC(=O)Nc1ccc(Br)cc1C(=O)c1ccccc1	/	-125
C=CC1C[N+]2([O-])CCC1CC2C(O)c1ccnc2ccccc12 (stereo not given)	-13	/
O=C(Nc1ccc2c(C(F)(F)F)cc(=O)oc2c1)c1cc(Cl)cc(Cl)c1	-23	8
C[C@@H]1C[C@@H]([C@H](O)CC2CC(=O)NC(=O)C2)C(=O)[C@@H](C)C1	50	72
C=CC(C)(C)[C@@]12C[C@H]3C(=O)N/C(=C\c4cnc[nH]4)C(=O)N3[C@@H]1Nc1ccccc12	9	-11
